SNCA expr inhib: Primary qHTS assay for inhibitors of alpha-synuclein gene (SNCA) expression; HEK-293 SNCA-luciferase knock-in, luminescence, 24 h; Potency, µM (doses to about 57.2 µM), most hits filed as inhibitors; 140,000 tested, 0.17% active; also: nearly all actives have a fitted effect of over 45% in size
IP6K1 inh: Primary qHTS assay for small molecule inhibitors of Inositol hexaphosphate kinase 1 (IP6K1). activity change, % (series mostly up to about 58 µM). 140,000 tested, 0.81% active. IP6K1 kinase, ADP-Glo luminescence, 2 h; stronger effect = lower value. AID 1645851, 2021; in the data active = activity change below about -25%
Target sequence (Q92551 whole entry, looked up): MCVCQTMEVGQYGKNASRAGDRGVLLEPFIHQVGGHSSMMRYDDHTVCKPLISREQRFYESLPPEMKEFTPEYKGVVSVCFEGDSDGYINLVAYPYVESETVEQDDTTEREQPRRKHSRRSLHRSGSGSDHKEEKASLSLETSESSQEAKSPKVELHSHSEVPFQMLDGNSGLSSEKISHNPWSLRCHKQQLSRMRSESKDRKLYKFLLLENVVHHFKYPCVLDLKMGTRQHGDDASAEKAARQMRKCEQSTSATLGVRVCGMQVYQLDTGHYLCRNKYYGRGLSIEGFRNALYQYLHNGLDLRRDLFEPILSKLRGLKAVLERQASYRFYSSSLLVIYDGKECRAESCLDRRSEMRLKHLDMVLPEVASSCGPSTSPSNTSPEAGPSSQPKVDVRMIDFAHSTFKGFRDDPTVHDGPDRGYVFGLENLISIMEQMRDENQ
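ADP-Glo luminescence measures ADP made by human IP6K1 during a 2 h RT reaction with ATP/IP6 (mix at 1.3 mM/130 uM); top library doses 57.5 and 19.1 uM final.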
HEK293 viab: GF-AFC viability counterscreen for inhibitors of alpha-synuclein gene (SNCA) expression | 150,000 tested, 0.12% active | HEK-293-SNCA-luc viability, GF-AFC fluorescence, 24 h | Potency, µM (series often up to 57.1 µM), usual class: cytotoxic | AID 1671193, 2021; also: nearly all actives have a fitted effect of over 30% in size
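HEK-293-SNCA-luc cells (1500/well) plated 24 h, then exposed 24 h to a dilution series; GF-AFC added 30 min at 37C, fluorescence 405/540 nm; normalised to medium-only and DMSO wells, Hill fit.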
KDM5B inh: Primary screen for KDM5B Histone Demethylases FDH-coupled qHTS. AID 1347165, 2019. Potency, µM (highest dose often 57.7 µM), usual class: inhibitors. KDM5B demethylase, FDH-coupled NADH fluorescence (FDH is formaldehyde dehydrogenase). 220,000 tested, 2.6% active; also: nearly all actives have a fitted effect of over 70% in size
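Inhibition is measured as reduced NADH fluorescence generation from FDH coupling to formaldehyde release. Truncated KDM5BΔAP at 200 nM final acts on H3K4me3 peptide (12.5 µM in substrate mix) in pH 7.5 HEPES buffer with Tween-20, 30 min, room temperature.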
A number is an active result; n = inactive; u = inconclusive; x = no result shown; [ ] = another dose, or the depositor's remark. Only some compounds are listed: those with a hit (about 2.8% of all), similar ones and a draw of the others. Unless noted, calls follow the shape of the dose curve; as a rule, active = well fitted curve in the direction sought with a large enough effect; inconclusive = small, poorly fitted or top-dose-only effect, or another doubt; inactive = no such curve, though single readings can be large; an effect the other way counts as inactive or inconclusive.

SMILES	SNCA expr inhib	IP6K1 inh	HEK293 viab	KDM5B inh
CCn1ncc(CN(C)C(=O)CC2C(=O)NCCN2C(C)C)c1C (configuration not stated)	n	n	n	32µM
COc1ccc(NC(=O)c2ccc(-c3nnc4ccc(NC(=O)C5CCC5)cn34)cc2)cc1	n	n	n	u
COc1ccc(/C=C/c2ccc3c(c2)C(=O)N2C[C@@H](NS(C)(=O)=O)C[C@H]2C(=O)N3)cc1	n	n	n	u
O=C(NC1CC1)c1nc(-c2ccc(F)cc2)c2ccccn12	n	n	n	31.6µM
COc1cc(C)ccc1OCc1cc(C(=O)NC(C)Cn2cncn2)no1 (configuration not stated)	x	x	x	n
O=C(Cc1c[nH]c2ncc(-c3ccccc3F)cc12)NCc1cccnc1	u	n	n	28.2µM
O=C1NCc2ccccc2CC12CCCN(Cc1ccnc3ccccc13)C2 (configuration not stated)	n	n	n	u
O=c1c2cc(-c3ccc(F)cc3)nn2ccn1CC(O)c1ccc2c(c1)OCO2 (configuration not stated)	n	n	n	32µM
O=C(NCc1ccccc1Cl)C1CCCN(S(=O)(=O)c2cccc3nsnc23)C1 (configuration not stated)	n	n	n	n
CN(C)Cc1nnc(C2CC(NC(=O)c3ccc4c(c3)CCC4)C2)n1C (configuration not stated)	n	n	n	n
Cc1ccccc1NC(=O)CN1C(=O)C2(SCC(=O)N2c2ccc(F)cc2)c2ccccc21 (configuration not stated)	n	n	n	n
C[C@@]1(O)CCN(C(=O)CCc2ccc(-c3cccs3)o2)C[C@@H]1O	n	n	n	13µM
O=C(Nc1c(F)c(F)c(F)c(F)c1F)c1ccc(-c2ccccc2)cc1	x	x	x	n
COc1ccccc1-c1cc(C(=O)NCc2c(C)cc(C)[nH]c2=O)c2c(c1)N(C)CCO2	u	n	u	u
Cn1ccc(NC(=O)C2(C)CN(Cc3ccccc3)Cc3ccc(N4CCOCC4)nc32)n1 (configuration not stated)	n	n	n	11.2µM
c1ccc2oc(CN3Cc4[nH]cnc4C[C@H]3c3nc(-c4ccc5c(c4)OCO5)no3)cc2c1	u	n	n	35.5µM
Clc1ccc2nc(-c3nc(C4CCOC4)no3)cn2c1 (configuration not stated)	n	n	n	22.4µM
CCC1CCCCN1CCNC(=O)CCc1cc2ccccc2[nH]c1=O (configuration not stated)	n	n	n	u
Cc1nn(Cc2ccccc2)c(C)c1[C@@H]1C=C[C@@H](NC(=O)c2ccc(F)c(Cl)c2)C1	u	n	u	28µM
Cc1cc(C[C@@H]2COC[C@@H]2NC(=O)c2cc(C)oc2-c2ccccc2)on1	n	n	n	28.2µM
Cc1nn2c(c1-c1ccccc1-c1ccccc1)N(Cc1cccc(O)c1)CCC2	u	n	u	28µM
CN1C(=O)c2ccc(NC(=O)C[C@H]3NC(=O)c4ccccc4NC3=O)cc2C1=O	n	n	n	25.1µM
CNC(=O)c1cc(-c2ccccc2O)cc2c1OCCN2Cc1cccnc1	n	n	n	32µM
O=C(c1ccc(Cl)cc1)N1CC2(CCCN2CC2CCCCC2)Cc2ccccc21 (configuration not stated)	n	n	n	56µM
C[C@H](NC(=O)Cc1cc(F)cc(F)c1)C(=O)N[C@@H]1C(=O)N(C)c2ccccc2-c2ccccc21	u	n	u	x
SMILES	SNCA expr inhib	IP6K1 inh	HEK293 viab	KDM5B inh
COc1ccc(-c2cc(C(=O)N3CCOCC3)c3c(C)nn(-c4ccccc4)c3n2)cc1	n	n	n	79µM
CSCC(=O)N[C@H]1CCN2C(=O)c3cc(-c4cccs4)ccc3NC(=O)[C@H]12	n	n	n	35.5µM
C[C@@H]1CN(C(=O)c2ccnc(-c3nnc4ccc(Nc5ccccc5)nn34)c2)C[C@H](C)O1	n	n	n	n
COc1ccc(-c2cnc3n[nH]c(-c4ccc(F)cc4C)c3n2)cn1	n	n	n	28µM
CNC(=O)CCc1ccc2c(c1)CN(C(C)=O)CCO2	n	n	n[12.5 µM]	n
COCC(=O)N1C[C@H](NC(=O)C(=O)c2cccn2C)[C@@H](C2CC2)C1	n	n	n	n
Cn1nccc1OCc1cn2c(=O)n(C)cc(-c3ccsc3)c2n1	n	n	n	u
CCCCc1ccc(NC(=O)Cn2ccn3nc(-c4ccccc4)c(CO)c3c2=O)cc1	n	n	n	25.1µM
COc1ccc(-c2nn(-c3ccc(F)cc3)c(OC(C)=O)c2-c2ccc(NC(C)=O)cc2)cc1OC	n	n	n	20µM
Cc1nn(-c2ccccc2[N+](=O)[O-])c(C)c1[C@@H]1C=C[C@@H](NCc2ccco2)C1	n	n	u	u
COCC1CN(C(C)=O)CC12CCN(C(=O)NCc1ccc(C)cc1)CC2 (configuration not stated)	n	n	n	n
O=C1N[C@H](CC(=O)N2CCN(c3ccc(C(F)(F)F)cn3)CC2)C(=O)Nc2ccccc21	u	n	n	22µM
CN(Cc1cccn1C)C(=O)c1cccc(Cl)c1	n	n	n	n
COc1ccc(NC(C)=O)cc1NC(=O)C1CC(=O)N(c2n[nH]c3cccc(F)c23)C1 (configuration not stated)	n	n	n	u
COc1ccc(C(=O)N2CCCN(c3nnc4ccccn34)CC2)cc1F	n	n	u	25.1µM
CCCNC(=O)c1cc2c(=O)[nH]c(-c3ccccc3)cn2n1	n	n	n	25.1µM
O=C1NCCCCCCN(Cc2ccncc2)[C@@H]2CN(Cc3ccncc3F)CC[C@H]12	n	n	n	20µM
O=C(Nc1ccc(Cl)c(C(F)(F)F)c1)c1ccc2c(c1)CCN2S(=O)(=O)c1ccccc1	u	n	n	n
C#CCNC(=O)NC(CC(C)C)c1ccccc1 (configuration not stated)	x	x	x	n
Cc1ccc(C2(O)CCN(c3ncccc3C(F)(F)F)CC2)nc1	n	n	n	n
COc1ccc(CN(C)C(=O)Cn2nnnc2CN2CCOCC2)c2cccnc12	n	n	n	22µM
O=C(c1ccc(N2CC[C@H](O)C2)nc1)N1CCC(N2CCOCC2)CC1	n	n	n	25.1µM
Cc1ccc(-c2c(C(=O)CCl)n(CCCO)c3ncnc(N)c23)cc1	x	n	24µM	x
COc1cc(F)ccc1-c1nc(-c2c(C)noc2C)cc2[nH]c(C)cc12	n	n	n	35.5µM
CN(C)c1ccc2nnc(-c3cc(C(=O)NCCc4ccccn4)ccn3)n2n1	u	n	n	35µM
Cc1nc2ncccn2c1C(=O)N1CCC(c2nccn2CC(N)=O)CC1	n	n	n	28.2µM

High-throughput results from PubChem BioAssay.
